B1: PhoQ; a variant is named by its letters at X, in order, P23837 (parent)
chain: MKKLLRLFFPLSLRVRFLLATAAVVLVLSLAYGMVALIGYSVSFDKTTFRLLRGESNLFYTLAKWENNKLHVELPENIDKQSPTMTLIYDENGQLLWAQRDVPWLMKMIQPDWLKSNGFHEIEADVNDTSLLLSGDHSIQQQLQEVREDDDDAEMTHSVAVNVYPATSRMPKLTIVVVDTIPVELKSSYMVWSWFIYVLSANLLLVIPLLWVAAWWSLRPIEALAKEVRELEEHNRELLNPATTRELTSLVRNLNRLLKSERERYDKYRTTLTDLTHSLKTPLXXLQXXLRSLRSEKMSVSDAEPVMLEQISRISQQIGYYLHRASMRGGTLLSRELHPVAPLLDNLTSALNKVYQRKGVNISLDISPEISFVGEQNDFVEVMGNVLDNACKYCLEFVEISARQTDEHLYIVVEDDGPGIPLSKREVIFDRGQRVDTLRPGQGVGLAVAREITEQYEGKIVAGESMLGGARMEVIFGRQHSAPKDE

These results are taken from a collection of fitness landscapes (doi:10.1126/science.1257360).

Whole data set: some 140,000 sequences, median “enrichment ratio after two sorts for PhoP signalling” near 0, cut for the highest 2% near 11. The sample holds the highest values, similar sequences and a random draw of the others, so the mix is not that of the screen. Where only a bound is given, the exact number is not on record here.

Variants of B1 are the subject of this assay. Description: enrichment ratio after two sorts for PhoP signalling (ratio (wild type AVST 3.29)); higher = more functional. To be noted: with PhoP (E. coli).
As to SLNN, the enrichment ratio was not above 0.25. The result for SNVN reads 13.3. The result for SNCL reads 14.4; that for SNNN, 16.8; that for SRNN, not above 0.25. Consider SPVN, for which the enrichment ratio is not above 0.25. For the variant TFHC, the enrichment ratio is not above 0.25. As for NQTW, the enrichment ratio is not above 0.25. To ARRF belongs not above 0.25; to VRLN, not above 0.25. Consider SRSL, for which the enrichment ratio was not above 0.25.

In the case of SQVY, the enrichment ratio was 14.2. SQSL: the enrichment ratio is 9.58. NQVN: the enrichment ratio is not above 0.25. As for SLVY, the enrichment ratio is not above 0.25.

On to SRCL, for which the enrichment ratio was found to be 6.4. With SPVY, the enrichment ratio was not above 0.25.

Consider SQVN, for which the enrichment ratio came to 20.3. For GQCL, the enrichment ratio worked out at 7.51. SLVN: the enrichment ratio is 1.02. Consider SNSL, for which the enrichment ratio came to 16.8. To SQCL belongs 12.1; to GRRN, not above 0.25; to QVFR, not above 0.25. With QFNA, the enrichment ratio is not above 0.25.

For the variant FSTQ, the enrichment ratio was not above 0.25. To NDYC belongs not above 0.25. The result for PTST reads not above 0.25; that for QIDF, not above 0.25.

On to NSVL, for which the enrichment ratio was not above 0.25. With LHGW, the enrichment ratio was not above 0.25. For the variant NGIL, the enrichment ratio is not above 0.25. Consider LHHH, for which the enrichment ratio is not above 0.25. To ELYP belongs not above 0.25; to QEVN, not above 0.25. In the case of WNNL, the enrichment ratio was not above 0.25. On to SNRL, for which the enrichment ratio was not above 0.25. Consider TNSL, for which the enrichment ratio is 12.2.

On to MKVN, for which the enrichment ratio was not above 0.25. With LNSL, the enrichment ratio was not above 0.25. With SNNL, the enrichment ratio was 13.1. Consider MEVN, for which the enrichment ratio was determined as 17.3. Turning to WRMN, the enrichment ratio was not above 0.25. On to WNMN, for which the enrichment ratio is 12. SNEL: the enrichment ratio is not above 0.25. To MNSL belongs 4.59; to GPCQ, not above 0.25; to HTRL, not above 0.25. To WHQP belongs not above 0.25; to WEDV, not above 0.25; to HDYF, not above 0.25. In the case of AHNC, the enrichment ratio was not above 0.25.

Regarding WAWV, the enrichment ratio was not above 0.25. PHYI: the enrichment ratio is not above 0.25. Take CVSM: the enrichment ratio was not above 0.25. In the case of WFSM, the enrichment ratio was not above 0.25.

Take GGSM: the enrichment ratio is 7.14. TGSM: the enrichment ratio turned out to be 23.5.

Take CFSM: the enrichment ratio turned out to be 18.5. The result for RGSM reads not above 0.25. On to KTCN, for which the enrichment ratio is not above 0.25.

Regarding HRWF, the enrichment ratio is not above 0.25. With DYHL, the enrichment ratio was not above 0.25. Turning to MINL, the enrichment ratio is not above 0.25. For MFCN, the enrichment ratio is not above 0.25. As for MICN, the enrichment ratio came out at 31.9. Consider MIWN, for which the enrichment ratio is not above 0.25. As to MICI, the enrichment ratio was 0.945.

As to MILN, the enrichment ratio turned out to be 17.5.

Turning to MIRW, the enrichment ratio is not above 0.25. Turning to SSFG, the enrichment ratio is not above 0.25. The result for ACVT reads 1.11; that for ACLV, 16. With AILK, the enrichment ratio came out at 2.69. The result for ACWL reads not above 0.25.

With ACLL, the enrichment ratio turned out to be 13.3. For ACVL, the enrichment ratio is 5.91. Turning to ACIV, the enrichment ratio was found to be 0.927. On to ACHK, for which the enrichment ratio is not above 0.25. With ACWI, the enrichment ratio was not above 0.25. With ACLK, the enrichment ratio is 13.7. Turning to ACLT, the enrichment ratio came to 11.7. ACNT: the enrichment ratio was not above 0.25. For FPKK, the enrichment ratio is not above 0.25. Take KLEK: the enrichment ratio is not above 0.25.

For the variant STHN, the enrichment ratio is not above 0.25.

For CFKF, the enrichment ratio is not above 0.25. The result for MMGD reads not above 0.25; that for TVTR, 2.26; that for TRGD, not above 0.25.

For the variant QIWC, the enrichment ratio was not above 0.25. Turning to KYLR, the enrichment ratio was not above 0.25. As to TGGL, the enrichment ratio came to 3.52.

For the variant YWNM, the enrichment ratio was not above 0.25.

Consider YRPI, for which the enrichment ratio was not above 0.25.

As to AKCN, the enrichment ratio came out at 5.46. In the case of ACCN, the enrichment ratio came out at 12.1.

For ACIC, the enrichment ratio worked out at 9.45. In the case of ACNS, the enrichment ratio is not above 0.25. For the variant ACYM, the enrichment ratio worked out at 0.253. Consider ACLI, for which the enrichment ratio came to 5.06. Consider ACLN, for which the enrichment ratio came out at 13.6.

As for ACDS, the enrichment ratio stood at 0.253. As to ACLA, the enrichment ratio stood at 11.6. On to KCCN, for which the enrichment ratio was not above 0.25. On to ACLC, for which the enrichment ratio is 12.2. Consider ACLS, for which the enrichment ratio was 6.09. Turning to KVRT, the enrichment ratio is not above 0.25.

In the case of AYPT, the enrichment ratio was not above 0.25.

As for QIHR, the enrichment ratio was not above 0.25. To QDCY belongs not above 0.25; to AARG, not above 0.25; to DLGS, not above 0.25. Turning to VYSL, the enrichment ratio was not above 0.25. On to PPRP, for which the enrichment ratio was not above 0.25.

Regarding PSLE, the enrichment ratio was not above 0.25.

Regarding QMSW, the enrichment ratio was not above 0.25. Turning to ACLY, the enrichment ratio was 15.2.

Take ACGY: the enrichment ratio was not above 0.25. To ACNY belongs 0.855; to WFSN, not above 0.25; to ISKP, not above 0.25. As to LFTC, the enrichment ratio is not above 0.25. For AKVG, the enrichment ratio is not above 0.25. The result for AIVG reads 7.78. Take WIVC: the enrichment ratio was not above 0.25.

Turning to AKVC, the enrichment ratio stood at 15.3. For the variant KKVC, the enrichment ratio was not above 0.25.

As for AIVC, the enrichment ratio came to 19.1.

Regarding VMGF, the enrichment ratio is not above 0.25.

Turning to TSMS, the enrichment ratio worked out at 26.4. For TSMD, the enrichment ratio came to 10.7.

Regarding KSQV, the enrichment ratio was not above 0.25. In the case of TSQV, the enrichment ratio turned out to be 12.2. To KSMG belongs not above 0.25. As for MMWG, the enrichment ratio is not above 0.25. The result for KSMS reads not above 0.25; that for FSQV, not above 0.25; that for TSWG, 16.6. For LCWG, the enrichment ratio was not above 0.25.

As for FSMS, the enrichment ratio turned out to be 1.68.

With TSMG, the enrichment ratio was 13. On to EDGN, for which the enrichment ratio is not above 0.25. On to WMLF, for which the enrichment ratio is not above 0.25. The result for DHGA reads not above 0.25; that for GPST, not above 0.25; that for FTYH, not above 0.25.

On to IRVV, for which the enrichment ratio was not above 0.25.

On to DYPQ, for which the enrichment ratio was not above 0.25. As for EQAY, the enrichment ratio is not above 0.25.

For the variant NSWL, the enrichment ratio was found to be 1.26. To WSSA belongs not above 0.25; to FRMR, not above 0.25.
